Our source for the composite z-score and z-score values is PubChem BioAssay.

For test [1], the system named is PRMT1 (protein arginine N-methyltransferase 1). Nature of the test: small molecules binding arginine methyltransferase PRMT1 – biochemical, small-molecule microarray, 635 nm fluorescence, primary screen (AID 1088).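 Also: binding of Prmt1 protein to compounds spotted on small-molecule microarray slides.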 The note with it: higher = more signal.
Test [2] in a line: growth effects on S. cerevisiae YJM789 – YJM789 clinical isolate, OD600, 24 h, basal, primary screen (AID 1089).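 Also: growth of clinical yeast isolate S. cerevisiae YJM 789 seeded 1000 cells per well; test concentration not given here.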 The note with it: higher = more signal, called active from +8 up or from −8 down.
Test [3] can be described thus: S. pombe growth modifiers, basal conditions – strain 972, OD600, 24 h, no modulator, primary screen (AID 1090).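 Also: basal condition with compound alone and no growth modifier present; test concentration not given here.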 The settings on record: S. pombe 972 growth, higher = more signal, called active from +8 up or from −8 down.
The nature of test [4]: budding yeast growth modifiers under rapamycin – strain BY4716, OD600, 96 h, primary screen (AID 1091). Also: test concentration not given here. The settings on record: S. cerevisiae BY4716 + rapamycin, higher = more signal, called active from +8 up or from −8 down.
For test [5], the target named is Torsin-1A-interacting protein 2 (Homo sapiens) (UniProt Q8NFQ8). Nature of the test: small molecules binding lysate-expressed LULL1 – cell lysate, human LULL1 lysate, 635/667 nm fluorescence, primary screen (AID 1092).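 Also: probe is lysate of COS7 cells overexpressing human LULL1; score merges per-feature 667 nm fluorescence with signal-to-noise.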 The settings on record: small-molecule microarray, hLULL1 lysate binding, 635 nm fluorescence; higher = more signal.
Torsin-1A-interacting protein 2 (Homo sapiens), sequence (Q8NFQ8 whole entry, looked up): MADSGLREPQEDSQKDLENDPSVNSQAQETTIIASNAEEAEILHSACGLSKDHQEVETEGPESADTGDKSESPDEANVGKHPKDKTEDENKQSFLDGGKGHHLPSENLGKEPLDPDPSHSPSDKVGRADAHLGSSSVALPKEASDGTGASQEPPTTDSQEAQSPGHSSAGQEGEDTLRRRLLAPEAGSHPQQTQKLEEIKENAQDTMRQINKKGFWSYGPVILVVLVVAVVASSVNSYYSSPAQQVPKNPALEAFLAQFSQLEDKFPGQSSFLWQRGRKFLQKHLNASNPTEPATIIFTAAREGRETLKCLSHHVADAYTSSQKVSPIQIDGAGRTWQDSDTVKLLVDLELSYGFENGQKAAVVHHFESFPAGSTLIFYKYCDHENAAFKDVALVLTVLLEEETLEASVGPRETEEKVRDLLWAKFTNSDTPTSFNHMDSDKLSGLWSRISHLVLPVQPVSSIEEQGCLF
Test [6] is described as follows: optical density change of DRC41 E. coli – strain DRC41, OD650, 24 h, E. coli filamentation project, primary screen (AID 1093).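 Also: MC1000 strain lacking acrAB efflux and sulA so SOS filamentation is blocked; test concentration not given here.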 The settings on record: E. coli DRC41 growth, higher = more signal, called active from +8 up or from −8 down.
The nature of test [7]: probe aLefty2 binding to arrayed compounds – biochemical, biotinylated probe, 635/667 nm fluorescence, primary screen (AID 1094).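 Also: score merges spot fluorescence near 667 nm with spot signal-to-noise ratio.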 The settings on record: small-molecule microarray, higher = more signal.
The test system of test [8] is Noggin (protein binding on small-molecule microarray). Put plainly: small molecules binding Noggin protein – biochemical, 635/667 nm fluorescence, primary screen (AID 1095).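 Also: score merges 667 nm feature fluorescence with signal to noise over triplicate slides.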 The settings on record: 635 nm fluorescence, higher = more signal.
Test [9] concerns the target Neurogenic locus notch homolog protein 3 (Homo sapiens) (UniProt Q9UM47). Nature of the test: small molecules binding NOTCH3 protein – biochemical, 635/667 nm fluorescence, primary screen (AID 1096). The note with it: small-molecule microarray, 635 nm fluorescence, higher = more signal.
A short description of test [10]: probe aEGFR binding to arrayed compounds – biochemical, biotinylated probe, 635/667 nm fluorescence, primary screen (AID 1097).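 Also: probe is a biotinylated anti-EGFR antibody binding compounds printed on slides; score combines fluorescence near 667 nm and signal to noise of each spot.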 The settings on record: small-molecule microarray, higher = more signal.
Test [11] concerns Plasmodium falciparum Sir2 (PF13_0152, Sir2A). Nature of the test: Plasmodium falciparum Sir2A binding compounds – biochemical, small-molecule microarray, 635 nm fluorescence, primary screen (AID 1098).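 Also: score merges spot fluorescence intensity with its signal-to-noise ratio.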 The settings on record: fluorescence 635 nm, higher = more signal.
Test [12] is described as follows: probe aDKK1 binding to arrayed compounds – biochemical, biotinylated probe, 635/667 nm fluorescence, primary screen (AID 1099).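 Also: score merges 667nm spot fluorescence with signal to noise across triplicate slides; reference of the scale not given here.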 The note with it: small-molecule microarray, higher = more signal.
The nature of test [13]: probe aCHRDL2 binding to arrayed compounds – biochemical, biotinylated probe, 635/667 nm fluorescence, primary screen (AID 1100). The note with it: small-molecule microarray, higher = more signal.
A short description of test [14]: change in splice reporter luminescence, either direction, cell-based, HEK293, spliceosome inhibition project, primary screen (AID 1101).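 Also: HEK293 cells carrying a splicing-competent luciferase reporter gene; test concentration not given here.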 The settings on record: HEK293 splicing luciferase reporter, 24 h, higher = more signal, called active from +8 up or from −8 down. On the technique in general: A reporter such as luciferase makes a cellular process visible.
For test [15], the target named is Fibroblast growth factor 10 (Homo sapiens) (UniProt O15520). Put plainly: compounds binding fibroblast growth factor 10 – biochemical, small-molecule microarray, 635 nm fluorescence, primary screen (AID 1102). The note with it: FGF10 binding, fluorescence 635 nm, higher = more signal.
Fibroblast growth factor 10 (Homo sapiens), sequence (O15520 whole entry, looked up): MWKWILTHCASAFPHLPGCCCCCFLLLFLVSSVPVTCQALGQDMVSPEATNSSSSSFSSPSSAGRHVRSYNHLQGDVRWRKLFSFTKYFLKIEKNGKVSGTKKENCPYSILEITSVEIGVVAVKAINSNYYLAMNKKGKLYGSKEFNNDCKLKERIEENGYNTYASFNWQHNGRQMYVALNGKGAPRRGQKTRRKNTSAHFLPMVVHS
In test [16] the test system is glycogen synthase kinase-3 (GSK3A per assay name; protocol says GSK3B). Put plainly: compounds binding glycogen synthase kinase-3 – biochemical, small-molecule microarray, 635 nm fluorescence, GSK3A, primary screen (AID 1103). Also: the record names both GSK3A and GSK3B. The note with it: fluorescence 635 nm, higher = more signal.
The target in test [17] is Epidermal growth factor receptor (Homo sapiens) (UniProt P00533). Put plainly: compounds binding epidermal growth factor receptor – biochemical, small-molecule microarray, 635 nm fluorescence, primary screen (AID 1104).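 Also: score merges 667 nm emission intensity with spot signal to noise over triplicate slides.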 The settings on record: EGFR binding, higher = more signal.
Epidermal growth factor receptor (Homo sapiens), sequence (P00533 whole entry, looked up): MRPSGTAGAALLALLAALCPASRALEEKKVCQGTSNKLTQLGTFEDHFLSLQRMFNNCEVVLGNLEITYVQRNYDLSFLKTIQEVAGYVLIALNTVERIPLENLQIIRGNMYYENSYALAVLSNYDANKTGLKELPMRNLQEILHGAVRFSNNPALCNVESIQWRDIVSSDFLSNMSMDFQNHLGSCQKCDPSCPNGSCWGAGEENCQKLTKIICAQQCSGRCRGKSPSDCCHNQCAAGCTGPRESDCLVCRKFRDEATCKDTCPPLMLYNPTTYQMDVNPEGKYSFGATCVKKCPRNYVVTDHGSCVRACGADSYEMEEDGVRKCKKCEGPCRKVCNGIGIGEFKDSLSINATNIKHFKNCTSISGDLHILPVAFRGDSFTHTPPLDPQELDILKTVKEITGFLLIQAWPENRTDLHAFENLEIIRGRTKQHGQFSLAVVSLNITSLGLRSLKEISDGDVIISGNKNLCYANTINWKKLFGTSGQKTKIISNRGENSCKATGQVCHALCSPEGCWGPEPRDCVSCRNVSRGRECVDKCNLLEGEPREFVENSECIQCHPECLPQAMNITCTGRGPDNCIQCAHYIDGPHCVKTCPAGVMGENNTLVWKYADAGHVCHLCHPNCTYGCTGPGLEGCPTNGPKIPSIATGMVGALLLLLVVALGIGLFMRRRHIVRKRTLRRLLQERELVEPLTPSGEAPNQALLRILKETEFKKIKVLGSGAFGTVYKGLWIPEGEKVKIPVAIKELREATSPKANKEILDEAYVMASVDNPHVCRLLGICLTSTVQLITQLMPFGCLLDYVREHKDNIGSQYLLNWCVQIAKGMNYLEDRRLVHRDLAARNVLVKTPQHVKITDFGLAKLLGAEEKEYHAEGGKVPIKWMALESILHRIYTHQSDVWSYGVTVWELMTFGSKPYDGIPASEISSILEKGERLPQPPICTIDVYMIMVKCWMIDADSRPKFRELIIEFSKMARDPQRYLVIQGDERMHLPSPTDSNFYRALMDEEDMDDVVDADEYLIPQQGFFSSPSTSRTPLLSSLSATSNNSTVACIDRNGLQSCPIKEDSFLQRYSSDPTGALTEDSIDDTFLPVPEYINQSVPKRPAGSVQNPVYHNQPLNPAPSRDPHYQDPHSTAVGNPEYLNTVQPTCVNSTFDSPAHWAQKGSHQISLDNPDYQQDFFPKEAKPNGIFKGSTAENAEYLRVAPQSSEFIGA
For test [18], the target named is Follistatin-related protein 3 (Homo sapiens) (UniProt O95633). Nature of the test: compounds binding follistatin-related protein 3 – biochemical, small-molecule microarray, 635 nm fluorescence, primary screen (AID 1105).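 Also: score merges emission near 667 nm and signal to noise per printed spot across three slides.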 The note with it: FSTL3 binding, higher = more signal.
Follistatin-related protein 3 (Homo sapiens), sequence (O95633 whole entry, looked up): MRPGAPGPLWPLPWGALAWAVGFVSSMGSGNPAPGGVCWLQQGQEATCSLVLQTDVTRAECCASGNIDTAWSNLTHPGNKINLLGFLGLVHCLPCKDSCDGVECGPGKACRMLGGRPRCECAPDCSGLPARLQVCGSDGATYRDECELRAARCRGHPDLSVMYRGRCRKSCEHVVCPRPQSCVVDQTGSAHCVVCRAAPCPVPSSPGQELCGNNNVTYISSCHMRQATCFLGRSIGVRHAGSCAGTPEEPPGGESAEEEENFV
Test [19] addresses Dickkopf-related protein 1 (Homo sapiens) (UniProt O94907). Nature of the test: small molecules binding DKK1 protein – biochemical, small-molecule microarray, 635 nm fluorescence scan, primary screen (AID 1106).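 Also: score merges emission near 667 nm with signal to noise over three replicate slides.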 The note with it: higher = more signal.
Test [20] has as its system Inhibin beta A chain (activin A). Put plainly: small molecules binding activin A – biochemical, small-molecule microarray, 635 nm fluorescence scan, primary screen (AID 1107).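 Also: mouse activin A protein probed at 4.33 µg/mL on printed slides; score merges bound-protein fluorescence near 667 nm with spot signal-to-noise.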 The note with it: INHBA, higher = more signal.

Calls of active or inactive are those of the source.

Neurogenic locus notch homolog protein 3 (Homo sapiens), sequence (Q9UM47 whole entry, looked up): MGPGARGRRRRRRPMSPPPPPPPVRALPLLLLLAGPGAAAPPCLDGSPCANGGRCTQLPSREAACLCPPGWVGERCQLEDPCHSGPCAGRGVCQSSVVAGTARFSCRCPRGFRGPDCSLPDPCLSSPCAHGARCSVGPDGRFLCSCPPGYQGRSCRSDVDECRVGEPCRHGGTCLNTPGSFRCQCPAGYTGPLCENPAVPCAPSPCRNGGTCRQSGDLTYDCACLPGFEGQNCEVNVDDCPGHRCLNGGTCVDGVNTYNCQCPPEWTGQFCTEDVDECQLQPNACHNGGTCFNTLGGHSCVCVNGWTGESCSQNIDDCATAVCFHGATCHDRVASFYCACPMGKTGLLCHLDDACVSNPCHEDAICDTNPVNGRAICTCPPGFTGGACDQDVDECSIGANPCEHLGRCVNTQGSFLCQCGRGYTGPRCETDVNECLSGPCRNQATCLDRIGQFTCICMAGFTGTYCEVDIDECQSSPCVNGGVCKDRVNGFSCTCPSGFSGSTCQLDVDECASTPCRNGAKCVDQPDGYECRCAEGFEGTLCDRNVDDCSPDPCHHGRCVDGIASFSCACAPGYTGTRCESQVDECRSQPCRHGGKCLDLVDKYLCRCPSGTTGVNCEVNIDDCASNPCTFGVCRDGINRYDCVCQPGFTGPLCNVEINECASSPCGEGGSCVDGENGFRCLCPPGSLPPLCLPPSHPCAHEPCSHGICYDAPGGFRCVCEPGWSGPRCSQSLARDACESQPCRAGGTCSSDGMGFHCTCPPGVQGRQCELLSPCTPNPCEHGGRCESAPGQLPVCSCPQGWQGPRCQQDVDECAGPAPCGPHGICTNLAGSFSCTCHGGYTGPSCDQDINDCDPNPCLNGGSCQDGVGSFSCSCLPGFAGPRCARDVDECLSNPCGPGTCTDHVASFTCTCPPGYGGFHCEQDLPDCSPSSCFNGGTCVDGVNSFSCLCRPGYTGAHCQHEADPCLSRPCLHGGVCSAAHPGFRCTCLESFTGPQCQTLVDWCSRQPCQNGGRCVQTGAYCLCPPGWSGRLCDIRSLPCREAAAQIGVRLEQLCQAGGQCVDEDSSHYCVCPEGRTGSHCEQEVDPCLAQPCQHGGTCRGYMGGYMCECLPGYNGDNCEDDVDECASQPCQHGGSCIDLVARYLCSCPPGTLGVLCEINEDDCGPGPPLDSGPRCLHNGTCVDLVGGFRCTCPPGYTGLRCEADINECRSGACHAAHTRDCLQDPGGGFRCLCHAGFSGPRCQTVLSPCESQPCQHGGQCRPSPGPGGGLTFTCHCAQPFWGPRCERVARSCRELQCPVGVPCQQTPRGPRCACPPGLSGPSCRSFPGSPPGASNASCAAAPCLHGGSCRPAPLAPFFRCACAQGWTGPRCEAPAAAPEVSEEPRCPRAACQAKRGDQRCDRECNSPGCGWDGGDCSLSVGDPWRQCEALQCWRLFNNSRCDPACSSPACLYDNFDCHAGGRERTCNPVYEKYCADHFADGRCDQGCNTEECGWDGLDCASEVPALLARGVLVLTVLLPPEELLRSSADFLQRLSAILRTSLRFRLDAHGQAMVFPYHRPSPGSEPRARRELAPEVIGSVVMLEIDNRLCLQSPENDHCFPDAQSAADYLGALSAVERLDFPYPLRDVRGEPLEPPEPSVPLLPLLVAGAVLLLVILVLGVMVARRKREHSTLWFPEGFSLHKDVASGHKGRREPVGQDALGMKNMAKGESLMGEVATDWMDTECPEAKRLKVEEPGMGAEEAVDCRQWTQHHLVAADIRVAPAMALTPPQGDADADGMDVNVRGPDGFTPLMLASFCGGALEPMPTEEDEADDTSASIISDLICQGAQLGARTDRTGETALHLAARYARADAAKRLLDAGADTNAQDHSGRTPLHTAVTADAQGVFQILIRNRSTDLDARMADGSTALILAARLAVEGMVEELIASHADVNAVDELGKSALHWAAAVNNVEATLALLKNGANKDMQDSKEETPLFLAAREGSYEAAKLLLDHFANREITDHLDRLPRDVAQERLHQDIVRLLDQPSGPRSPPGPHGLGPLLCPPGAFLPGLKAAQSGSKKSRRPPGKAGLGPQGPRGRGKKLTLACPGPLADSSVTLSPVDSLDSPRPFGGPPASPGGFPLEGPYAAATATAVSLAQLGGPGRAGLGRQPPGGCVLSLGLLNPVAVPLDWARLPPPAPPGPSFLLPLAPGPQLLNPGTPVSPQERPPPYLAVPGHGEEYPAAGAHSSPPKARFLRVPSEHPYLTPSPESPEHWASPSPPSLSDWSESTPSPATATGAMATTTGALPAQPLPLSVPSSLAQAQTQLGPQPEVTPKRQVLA
Dickkopf-related protein 1 (Homo sapiens), sequence (O94907 whole entry, looked up): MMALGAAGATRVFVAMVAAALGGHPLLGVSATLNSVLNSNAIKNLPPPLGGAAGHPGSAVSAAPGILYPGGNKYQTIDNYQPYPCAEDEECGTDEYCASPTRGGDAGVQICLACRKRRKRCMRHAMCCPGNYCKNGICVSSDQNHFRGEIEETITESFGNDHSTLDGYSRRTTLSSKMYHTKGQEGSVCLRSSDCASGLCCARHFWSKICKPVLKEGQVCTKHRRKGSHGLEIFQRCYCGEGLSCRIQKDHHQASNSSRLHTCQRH

Turning to `CC(C)C[C@@H]1NC(=O)[C@@H]2C[C@H](C(=O)NCCCCCCN)[C@H](c3cccc(OCCO)c3)N2C1=O`, the composite z-score in test [1] came to 1.53; in [5], 2.98; in [7], 0.235; in test [8], 0.993; in test [9] it was 1.12; in test [10], 0.0499. For the same compound, the composite z-score came to 1.55 in test [11]; 0.286 in test [12]; 0.532 in test [13]; 1.13 in test [15]; 0.712 in test [16]; 0.0515 in test [17]. Further, the figures for the composite z-score in test [18], in test [19] and in test [20] were 1.08, 0.236 and 0.775, respectively. In addition, the z-score in test [2] was -0.148 (inactive); in test [3], -0.114 (inactive); in test [4], -0.502 (inactive); in test [6] it was 1.03 (inactive); in test [14], 0.138 (inactive).
As for `COCC(=C=CC[C@H](O)c1ccc(OCCO)cc1)CCO`, the composite z-score amounted to 1.18 in test [1]; 2.42 in test [5]; 0.106 in test [7]; 1.21 in test [8]; 0.227 in test [9]; 0.0882 in test [10]. Further, the composite z-score in [11] is 1.09; in [12], 0.0019; in test [13], 0.273; in [15], 0.4; in [16] it was 0.42; in test [17], -0.211. In addition, the composite z-score in test [18] is 0.593; in [19] it was 0.0604; in [20], 1.43. Also, the z-score in test [2] is 0.028 (inactive); in [3], -0.406 (inactive); in test [4], -0.274 (inactive); in test [6] it was 0.399 (inactive); in test [14], -0.51 (inactive).
As for `COCCOC(=O)N1C(=O)[C@@]2(c3cc(C#CCC(C(=O)OC)C(=O)OC)ccc31)[C@H](c1ccc(OCCO)cc1)N1[C@H](c3ccccc3)[C@H](c3ccccc3)OC(=O)[C@H]1[C@@H]2C(=O)N1CCc2cc(OC)c(OC)cc2C1`, the composite z-score came to 1.55 in test [1]; 2.81 in test [5]; 0.0146 in test [7]; 1.72 in test [8]; 1.06 in test [9]; 0.091 in test [10]. In addition, the composite z-score is 0.752 in test [11]; 0.258 in test [12]; 0.0031 in test [13]; 1.4 in test [15]; 1.31 in test [16]; 0.76 in test [17]. The composite z-score in [18] is 1.28; in test [19], 0.411; in [20] it was 0.622. The z-score in test [2] is 2.13 (inactive); in test [3], 2 (inactive); in test [4], 5.2 (inactive); in test [6], 0.713 (inactive); in [14] it was 0.414 (inactive).
Turning to `C=CC[C@@]1(C(=O)NCCCOC)N=C(c2ccc(OCCCO)cc2)O[C@@H]1c1ccccc1N=[N+]=[N-]`, the composite z-score is 1.14 in test [1]; 3.09 in test [5]; 0.085 in test [7]; 0.794 in test [8]; 0.681 in [9]; -0.019 in test [10]. Besides, the composite z-score in [11] is 0.826; in test [12], 0.648; in test [13] it was 0.999; in test [15] it was 0.919; in test [16] it was 0.595; in test [17] it was -0.276. The composite z-score was 0.45 in test [18], -0.178 in test [19] and 0.961 in [20]. Also, the z-score was 0.339 (inactive) in test [2]; 0.561 (inactive) in [3]; -0.441 (inactive) in test [4]; 1.24 (inactive) in [6]; 0.0875 (inactive) in test [14].
For the compound `CN(C)C(=O)[C@@]1(Cc2ccccc2CN=[N+]=[N-])N=C(c2ccc(OCCCO)cc2)O[C@H]1c1ccccc1N=[N+]=[N-]`, the composite z-score in test [1] is 1.43; in [5], 3.37; in test [7], 0.445; in test [8], 0.452; in test [9], 1.14; in test [10] it was 0.242. Also, the composite z-score in test [11] was 1.63; in test [12], 0.842; in [13], 1; in test [15] it was 0.884; in [16], 0.588; in [17], -0.239. Further, the composite z-score was 0.724 in test [18], -0.451 in test [19] and 0.987 in test [20]. The z-score in test [2] was -0.415 (inactive); in test [3], 0.417 (inactive); in test [4] it was 5.36 (inactive); in test [6] it was 0.151 (inactive); in [14], -0.731 (inactive).
